# Laboratory results as given in publication PMC7862700, “An all-to-all approach to the identification of sequence-specific readers for epigenetic DNA modifications on cytosine”.
# Assays:
# Experiment in all cases: DAPPL (digital affinity profiling via proximity ligation, sequencing); 10 mM Tris-HCl pH 7.5, 50 mM NaCl, 1 mM DTT, 4% glycerol, room temperature, 30 min; GST-TFs on glutathione beads, 16-mer random dsDNA library, 0.1% formaldehyde crosslink after washing; high values mean tight binding
# [1] = biological target: T1, FEV (Homo sapiens, UniProt Q99581 1-238); details: protein: recombinant; tags: N-terminal GST; dsDNA, one strand shown
# T1 sequence: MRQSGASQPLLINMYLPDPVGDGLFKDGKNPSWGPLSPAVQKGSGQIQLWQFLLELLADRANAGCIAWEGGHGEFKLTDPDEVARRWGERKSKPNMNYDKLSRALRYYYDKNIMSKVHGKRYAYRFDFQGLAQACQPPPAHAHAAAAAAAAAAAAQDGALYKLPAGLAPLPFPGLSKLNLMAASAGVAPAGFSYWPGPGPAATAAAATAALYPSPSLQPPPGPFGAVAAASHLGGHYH
# In short: (§1)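 Pools were built from human transcription factors expressed in yeast as GST fusions, captured on glutathione beads and DNA-barcoded, along with a tag-only sample. Incubation with 200 nmole of a 16-mer random double-stranded DNA library lasted 30 min at room temperature in Tris/NaCl/DTT/glycerol buffer, and was followed by washing, 0.1% formaldehyde crosslinking, proximity ligation, PCR amplification and Illumina NextSeq500 sequencing. Binding signal is the quotient of each hexamer's read frequency for a factor and its frequency for the tag-only sample.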
# [2] = biological target: ETV5 (Homo sapiens, UniProt P41161 1-510); details: protein: recombinant; tags: N-terminal GST; dsDNA, one strand shown
# ETV5, sequence (P41161 whole entry): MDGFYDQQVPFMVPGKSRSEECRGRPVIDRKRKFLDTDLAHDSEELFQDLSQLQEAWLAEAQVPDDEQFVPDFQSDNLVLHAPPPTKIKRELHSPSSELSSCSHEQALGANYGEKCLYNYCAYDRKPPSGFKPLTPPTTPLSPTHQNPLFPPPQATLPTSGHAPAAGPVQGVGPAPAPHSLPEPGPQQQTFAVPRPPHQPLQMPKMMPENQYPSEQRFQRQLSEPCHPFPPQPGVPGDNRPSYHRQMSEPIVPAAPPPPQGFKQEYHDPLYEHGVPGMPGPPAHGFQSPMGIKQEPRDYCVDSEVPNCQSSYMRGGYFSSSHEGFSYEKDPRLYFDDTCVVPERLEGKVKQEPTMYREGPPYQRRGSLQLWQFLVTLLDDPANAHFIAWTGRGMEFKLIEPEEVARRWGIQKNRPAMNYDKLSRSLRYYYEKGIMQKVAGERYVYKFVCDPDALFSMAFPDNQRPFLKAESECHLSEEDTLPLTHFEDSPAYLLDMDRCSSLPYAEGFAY
# In short: as §1
# [3] = biological target: HSF1 (Homo sapiens, UniProt Q00613 1-529); details: protein: recombinant; tags: N-terminal GST; chain copies: 3; dsDNA, one strand shown
# HSF1, sequence (Q00613 whole entry): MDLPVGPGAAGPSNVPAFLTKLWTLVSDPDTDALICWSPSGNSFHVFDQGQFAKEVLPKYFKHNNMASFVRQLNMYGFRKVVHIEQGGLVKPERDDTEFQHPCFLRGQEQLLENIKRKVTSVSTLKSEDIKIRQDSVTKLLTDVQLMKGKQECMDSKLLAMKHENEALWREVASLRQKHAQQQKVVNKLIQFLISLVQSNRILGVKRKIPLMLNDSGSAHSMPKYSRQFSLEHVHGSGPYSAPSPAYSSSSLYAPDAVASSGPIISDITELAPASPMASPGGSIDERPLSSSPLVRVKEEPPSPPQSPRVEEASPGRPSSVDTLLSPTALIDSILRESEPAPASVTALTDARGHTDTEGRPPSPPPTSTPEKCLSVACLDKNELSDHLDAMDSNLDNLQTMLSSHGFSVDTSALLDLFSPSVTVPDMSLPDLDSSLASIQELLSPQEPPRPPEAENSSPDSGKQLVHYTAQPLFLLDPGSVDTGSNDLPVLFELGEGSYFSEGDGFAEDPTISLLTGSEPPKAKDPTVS
# In short: as §1
# [4] = biological target: T2, SPIC (Homo sapiens, UniProt Q8N5J4 1-248); details: protein: recombinant; tags: N-terminal GST; dsDNA, one strand shown
# T2 sequence: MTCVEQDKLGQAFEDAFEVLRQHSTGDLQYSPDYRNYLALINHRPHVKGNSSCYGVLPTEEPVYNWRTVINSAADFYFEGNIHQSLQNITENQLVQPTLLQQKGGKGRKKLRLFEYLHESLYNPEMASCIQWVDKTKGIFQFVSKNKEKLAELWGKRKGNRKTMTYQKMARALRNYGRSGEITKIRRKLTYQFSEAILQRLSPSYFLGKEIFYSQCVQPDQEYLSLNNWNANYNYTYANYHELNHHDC
# In short: as §1
# [5] = biological target: ELF4 (Homo sapiens, UniProt Q99607 1-663); details: protein: recombinant; tags: N-terminal GST; dsDNA, one strand shown
# ELF4, sequence (Q99607 whole entry): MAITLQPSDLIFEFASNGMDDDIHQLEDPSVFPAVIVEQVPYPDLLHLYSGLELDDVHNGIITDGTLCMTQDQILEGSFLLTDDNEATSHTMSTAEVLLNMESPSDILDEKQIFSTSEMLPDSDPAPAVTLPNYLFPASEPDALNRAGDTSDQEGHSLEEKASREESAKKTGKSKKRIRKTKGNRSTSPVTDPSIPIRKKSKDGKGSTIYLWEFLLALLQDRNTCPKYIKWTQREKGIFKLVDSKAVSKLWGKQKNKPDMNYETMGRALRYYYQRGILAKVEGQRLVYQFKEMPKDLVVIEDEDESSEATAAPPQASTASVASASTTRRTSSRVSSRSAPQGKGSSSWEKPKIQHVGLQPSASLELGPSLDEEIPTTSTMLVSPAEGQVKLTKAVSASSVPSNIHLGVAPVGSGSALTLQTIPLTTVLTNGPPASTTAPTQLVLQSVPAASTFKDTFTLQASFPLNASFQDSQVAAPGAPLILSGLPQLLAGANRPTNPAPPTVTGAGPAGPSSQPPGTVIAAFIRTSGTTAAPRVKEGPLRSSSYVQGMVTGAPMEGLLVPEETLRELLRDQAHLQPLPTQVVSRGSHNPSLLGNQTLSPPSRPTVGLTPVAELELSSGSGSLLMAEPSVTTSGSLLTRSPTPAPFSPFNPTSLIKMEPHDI
# In short: as §1
# [6] = biological target: T3, ELK4 (Homo sapiens, UniProt P28324-2 1-405); details: protein: recombinant; tags: N-terminal GST; dsDNA, one strand shown
# T3 sequence: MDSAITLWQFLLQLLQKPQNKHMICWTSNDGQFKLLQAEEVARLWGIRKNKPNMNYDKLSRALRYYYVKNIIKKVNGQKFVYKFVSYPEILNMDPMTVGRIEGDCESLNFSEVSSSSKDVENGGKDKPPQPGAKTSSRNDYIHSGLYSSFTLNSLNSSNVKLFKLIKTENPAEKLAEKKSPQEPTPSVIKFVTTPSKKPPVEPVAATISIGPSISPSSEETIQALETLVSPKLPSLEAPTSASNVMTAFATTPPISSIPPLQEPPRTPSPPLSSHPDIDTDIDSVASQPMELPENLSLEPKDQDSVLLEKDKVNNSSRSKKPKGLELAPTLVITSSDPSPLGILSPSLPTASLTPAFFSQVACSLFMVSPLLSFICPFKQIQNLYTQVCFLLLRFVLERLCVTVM
# In short: as §1
# [7] = biological target: T4, ETV2 (Homo sapiens, UniProt O00321 1-342); details: protein: recombinant; tags: N-terminal GST; dsDNA, one strand shown
# T4 sequence: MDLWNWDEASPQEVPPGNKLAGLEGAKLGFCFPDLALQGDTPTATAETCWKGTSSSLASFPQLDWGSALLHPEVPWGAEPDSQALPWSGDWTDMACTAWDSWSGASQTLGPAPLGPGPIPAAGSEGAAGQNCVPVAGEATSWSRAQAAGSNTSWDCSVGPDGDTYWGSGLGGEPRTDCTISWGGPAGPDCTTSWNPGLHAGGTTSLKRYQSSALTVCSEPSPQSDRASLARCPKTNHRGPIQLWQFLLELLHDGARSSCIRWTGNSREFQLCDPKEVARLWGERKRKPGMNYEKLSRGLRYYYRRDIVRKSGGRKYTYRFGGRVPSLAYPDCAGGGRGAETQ
# In short: as §1
# [8] = biological target: T5, ELF3 (Homo sapiens, UniProt P78545 1-371); details: protein: recombinant; tags: N-terminal GST; dsDNA, one strand shown
# T5 sequence: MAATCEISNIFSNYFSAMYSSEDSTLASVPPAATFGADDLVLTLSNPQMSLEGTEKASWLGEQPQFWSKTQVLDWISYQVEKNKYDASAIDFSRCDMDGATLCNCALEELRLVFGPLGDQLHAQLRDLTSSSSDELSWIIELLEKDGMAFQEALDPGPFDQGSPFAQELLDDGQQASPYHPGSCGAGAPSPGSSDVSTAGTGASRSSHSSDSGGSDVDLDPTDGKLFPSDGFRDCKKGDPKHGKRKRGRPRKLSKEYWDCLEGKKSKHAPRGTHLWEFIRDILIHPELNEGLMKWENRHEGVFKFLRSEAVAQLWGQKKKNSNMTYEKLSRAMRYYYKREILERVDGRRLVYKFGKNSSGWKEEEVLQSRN
# In short: as §1
# [9] = biological target: CRX (Homo sapiens, UniProt O43186 1-299); details: protein: recombinant; tags: N-terminal GST; dsDNA, one strand shown
# CRX, sequence (O43186 whole entry): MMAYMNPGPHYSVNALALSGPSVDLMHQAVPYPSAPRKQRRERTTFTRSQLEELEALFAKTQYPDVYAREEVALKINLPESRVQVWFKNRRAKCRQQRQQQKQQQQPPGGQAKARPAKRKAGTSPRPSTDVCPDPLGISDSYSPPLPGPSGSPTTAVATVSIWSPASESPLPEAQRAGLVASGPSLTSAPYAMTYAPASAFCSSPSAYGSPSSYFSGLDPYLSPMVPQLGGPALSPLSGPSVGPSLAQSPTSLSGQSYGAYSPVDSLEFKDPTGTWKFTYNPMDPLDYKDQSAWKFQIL
# In short: as §1
# [10] = biological target: ETV1 (Homo sapiens, UniProt P50549 1-477); details: protein: recombinant; tags: N-terminal GST; dsDNA, one strand shown
# ETV1, sequence (P50549 whole entry): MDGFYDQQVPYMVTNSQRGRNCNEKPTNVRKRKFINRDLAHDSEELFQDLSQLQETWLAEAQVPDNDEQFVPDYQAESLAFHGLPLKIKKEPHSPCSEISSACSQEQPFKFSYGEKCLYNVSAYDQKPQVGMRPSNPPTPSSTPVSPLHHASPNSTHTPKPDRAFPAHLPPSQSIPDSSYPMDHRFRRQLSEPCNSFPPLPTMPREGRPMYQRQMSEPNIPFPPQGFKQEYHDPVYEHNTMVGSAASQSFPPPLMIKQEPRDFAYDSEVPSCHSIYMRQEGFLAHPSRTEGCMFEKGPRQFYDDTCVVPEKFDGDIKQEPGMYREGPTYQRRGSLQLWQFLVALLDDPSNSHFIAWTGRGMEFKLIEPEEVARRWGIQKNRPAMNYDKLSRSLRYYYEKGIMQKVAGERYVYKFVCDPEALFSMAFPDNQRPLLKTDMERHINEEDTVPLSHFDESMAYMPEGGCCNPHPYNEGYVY
# In short: as §1
sequence,measurement,setting,value
TACTCA,binding signal,[1],"1.24 fold enrichment (6-mer frequency, TF over GST control)"
same,binding signal,[2],"1.17 fold enrichment (6-mer frequency, TF over GST control)"
same,binding signal,[3],"1.12 fold enrichment (6-mer frequency, TF over GST control)"
same,binding signal,[4],"1.19 fold enrichment (6-mer frequency, TF over GST control)"
same,binding signal,[5],"1.23 fold enrichment (6-mer frequency, TF over GST control)"
same,binding signal,[6],"1.13 fold enrichment (6-mer frequency, TF over GST control)"
same,binding signal,[7],"1.17 fold enrichment (6-mer frequency, TF over GST control)"
same,binding signal,[8],"1.22 fold enrichment (6-mer frequency, TF over GST control)"
same,binding signal,[9],"1.26 fold enrichment (6-mer frequency, TF over GST control)"
same,binding signal,[10],"1.19 fold enrichment (6-mer frequency, TF over GST control)"
